The sample as a whole holds a higher share of hits than the screen did.
Lassa entry inh: inhibitors of Lassa virus binding or cell entry; Lassa virus pseudotype entry inhibition, cell reporter; Potency, µM (highest dose often 37.9 µM), hits mostly inhibitors; 300,000 compounds, 1.2% hits; AID 540256; calls by dose curve; tested in HEK293 cells; further: nearly all actives have a fitted effect of over 50% in size
Cycloheximide cs: counter-screen for Shiga toxin inhibitors: cycloheximide protein synthesis inhibition; cell reporter, cycloheximide protein synthesis inhibition counterscreen; max response, %; 300,000 compounds, 12% hits; AID 2314; in the data active means max response mostly above about 13%, no sharp cut-off; inactive means mostly below about 14%; further: read at 38.3 µM for the half of the compounds with a filed dose
AMA1 RON2 block: disrupts binding of P. falciparum AMA1 to RON2. AlphaScreen AMA1-biotinylated RON2 peptide binding. Potency, µM (doses to about 58.2 µM), hits mostly inhibitors. 360,000 compounds, 0.2% hits; active means well fitted inhibition curve with a large enough effect; inconclusive means small, poorly fitted or top-dose-only effect; inactive means no such curve, though single readings can be large or run the other way; further: nearly all actives have a fitted effect of over 45% in size
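AMA1 (3D7) with his tag at 25 nM final met compounds first, then biotinylated RON2 peptide at 25 nM; detection used donor plus acceptor beads, 10 µg/mL apiece, read by AlphaScreen after 30 min at room temperature.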
Marburg entry inh: Marburg virus entry inhibition. Potency, µM (series often up to 37.8 µM), usual class: inhibitors. 300,000 compounds, 1.8% hits. Marburg virus pseudotyped entry inhibition, cell reporter. AID 540276; calls by dose curve; tested in HEK293 cells
Shiga toxin inh: blocks Shiga toxin action in Vero cells | inhibition, % at 38.7 µM | 290,000 compounds, 9.2% hits | Vero cells, Shiga toxin protein synthesis inhibition reporter | AID 2315; in the data active means inhibition mostly above about 28%, no sharp cut-off; inactive means mostly below about 43%
Numbers stand for hits; 0 = inactive; ? = inconclusive; - = not tested or not shown; + = active, no number; ! = repeats disagree; [ ] = dose if it differs, or a comment.

SMILES	Lassa entry inh	Cycloheximide cs	AMA1 RON2 block	Marburg entry inh	Shiga toxin inh
CC1CCN(c2oc(-c3cccc4ccccc34)nc2C#N)CC1	?	0	0	0	0
C[C@H]1C(C(=O)N2CCCC2)=Cc2[nH]c(=O)[nH]c2C=C1c1ccccc1	-	-	-	0	-
Cc1ccc(NC(=O)CNCc2ccccc2)c(Br)c1	-	16	0	0	157
Cc1ccc(S(=O)(=O)NN2C(=O)c3ccccc3NC2c2ccccc2O)cc1 (stereo not given)	0	0	0	0	0
Cc1cccc(NC(=O)C2C3CCCCC32)c1 (stereo not given)	-	32.1	0	-	24.7
Nc1ccc2nc(N3CCOCC3)sc2c1	-	41.4	0	-	139.8
CCOC(=O)[C@]12CCCC=C1N(CCc1ccc(OC)c(OC)c1)C(=O)[C@H](CC(=O)NCCc1ccccc1OC)C2	-	-	0	-	-
Cc1cccc(C(=O)NC(=S)NNC(=O)c2cccs2)c1	0	0	0	0	24.9
O=c1cc(-c2ccc(O)cc2)oc2ccccc12	-	37	0	-	55
NC(=O)CSc1nnc(NC(=O)C23CC4CC(CC(C4)C2)C3)s1	-	36.2	0	-	0
CCn1ccc(C(=O)Nc2ccccc2Cl)n1	-	40.9	0	-	63.3
C[C@@H]1CCCCO[C@H](CN(C)C(=O)Nc2ccc3c(c2)OCO3)[C@H](C)CN([C@@H](C)CO)C(=O)c2cc(NS(=O)(=O)c3ccc(Cl)cc3)ccc2O1	-	-	0	-	-
COc1ccc(OC)c(NC(=O)C2CCN(c3ncccn3)CC2)c1	0	0	0	0	0
Cc1nnsc1C(=O)Nc1cccc(Cl)c1	0	0	0	0	0
C=C(C)COc1ccc(-c2ncncc2-c2ccc(Br)cc2)c(O)c1	?	0	0	?	0
CC(C)(C)NC(=O)CSc1nc2ccccc2c(=O)[nH]1	0	32	0	?	0
Nc1ccccc1N=Nc1ccccc1N	-	44.0	31.6µM	-	51.2
CN(C)c1ccc(C(=O)N=c2sccn2C)cc1[N+](=O)[O-]	-	18.0	0	-	41.8
Cc1ccc(NC(=O)c2cc3ccccc3o2)cc1S(=O)(=O)N(C)C	?	54	0	0	0
COc1ccc(CCNC(=O)c2cnc3n(c2=O)CCS3)cc1OC	0	0	0	0	0
CCOCCCNC(=O)NC(C)c1c(-n2cccc2)sc2c1CCN(CC)C2 (stereo not given)	0	-	-	-	-
Cc1nc(CC(=O)Nc2nc(-c3ccccc3)cs2)cs1	?	29	0	0	80
CN1CCC(N2CCN(C3CN(Cc4cn(Cc5cccc(C(F)(F)F)c5)nn4)S(=O)(=O)C3)CC2)CC1 (stereo not given)	-	-	0	-	-
CCC(C)C(NC(=O)OC(C)(C)C)C(=O)NC1COC2CC(n3ccc(NC(C)=O)nc3=O)OC12 (stereo not given)	-	0	-	-	0
Cc1ccc(NC(=O)C2C3/C=C\CCCCC32)cc1 (stereo not given)	0	12.0	0	0	0
SMILES	Lassa entry inh	Cycloheximide cs	AMA1 RON2 block	Marburg entry inh	Shiga toxin inh
COc1ccc(C)cc1NC(=O)C1CCN(C(=O)Cc2ccccc2)CC1	0	0	0	0	0
CCOC(=O)c1sc(=NC(=O)C2CC2)n(C)c1C	0	0	0	0	0
O=C(NCCOc1ccccc1)c1ccccc1NC(=O)C1CCCO1 (stereo not given)	-	40.6	0	?	0
CCc1noc(C)c1C(=O)NC1CCCc2c1cnn2-c1cc(C)cc(C)c1 (stereo not given)	-	33.7	0	-	0
O=C(NC1CCCC1)C(C1CC1)n1c(-c2ccncc2)nc2ccccc21 (stereo not given)	-	-	0	-	-
O=C(Cn1ccc([N+](=O)[O-])n1)N1CCc2ccccc21	-	0	0	-	0
COc1ccc(-c2cc(OC)c3ccccc3n2)cc1	0	0	0	0	+
COc1ccc(Nc2nc(N)nc(CSc3nc(C)cc(C)n3)n2)cc1	?	17.9	0	?	48.6
O=[N+]([O-])c1ccccc1OC/C(=N\O)c1ccccc1	0	15	0	?	41
Cc1cccc(NC(=O)Nc2ccc3c(c2)CCC3)c1	-	55.6	0	-	97.2
O=C(Nc1ccc2nn(-c3ccccc3)nc2c1)c1ccc2c(c1)OCO2	0	0	0	0	0
O=C(N/N=C/c1ccoc1)c1ccccc1O	-	29	0	-	0
Cc1ccn(CCC(=O)N2CCc3ccccc32)n1	-	25	0	-	0
COc1ccc(CN2C(=O)C(CC(=O)NCc3cccs3)CC(C(=O)N3CCOCC3)=C2C)cc1 (stereo not given)	-	-	0	-	-
COc1ccccc1NC(=O)c1oc2ccc(C)cc2c1C	0	34	0	0	0
O=C(NCc1ccco1)c1ccc2sc([C@@H]3O[C@H](CO)[C@H](O)[C@H](O)[C@H]3O)nc2c1	-	-	0	-	-
CCCCC(=O)NNC(=S)NC(=O)c1ccc(C)cc1	0	0	0	0	49
C[C@H]1Cc2c(-c3ccccc3)nc3c(c2CO1)CN(S(=O)(=O)c1ccc2c(c1)OCCN2C)CC3	?	-	-	0	-
NCCCC(=O)N1c2ccccc2Sc2ccc(Cl)cc21	0.71µM	0	0	?	0
CCOc1ccc(C(=O)N2CCCC2)cc1	0	0	0	0	0
CCCc1cc(C(=O)Nc2ccc(C#N)cc2)no1	0	14.9	0	0	0
Cc1c(CCC(=O)N2CCC[C@H]2C(=O)O)c(=O)oc2c(C)c3oc4c(c3cc12)CCCC4	-	8.5	0	-	0
Cc1ccc(NCCC(=O)c2cccs2)cc1C	0	49	?	?	58
O=C(N/N=C/c1ccoc1)c1ccc(Cl)cc1	-	0	0	-	0
Brc1ccccc1-c1nnc(COc2cccc3cccnc23)o1	0	0	0	0	0
SMILES	Lassa entry inh	Cycloheximide cs	AMA1 RON2 block	Marburg entry inh	Shiga toxin inh
Cc1cn(CC(=O)NCCc2c[nH]c3ccccc23)c(=O)[nH]c1=O	-	-	0	-	-
CC(=O)Nc1ncnc2c1c(-c1ccc(Cl)cc1)nn2C(C)(C)C	-	0	0	-	0
O=C(Nc1ccc2oc(=O)ccc2c1)c1cc2ccccc2o1	0	35	0	?	54
COC(=O)c1ccc(Oc2ccc(C(F)(F)F)cn2)cc1	0	27.7	0	0	45.2
Cn1nc(C(=O)OCC(=O)Nc2ccc3ccccc3c2)c2ccccc2c1=O	0	0	0	?	0
CCc1ccc(NCCC(=O)c2ccc(Cl)cc2)cc1	0	0	0	?	0
COc1ccc(CNC(=O)c2ccc(C(C)(C)C)cc2)cc1	0	64	0	?	91
COc1ccc(C(C)=O)cc1CN1C(=O)C(C)ON=C1c1cccc(C(F)(F)F)c1 (stereo not given)	-	-	0	-	-
O=C(c1ccc(CNS(=O)(=O)c2ccc(Br)cc2)cc1)N1CCCCCC1	-	0	0	-	0
COc1ccc(C(CNC(=O)C2CC(=O)N(Cc3ccccc3)C2)N2CCOCC2)cc1 (stereo not given)	-	-	0	-	-

Source: PubChem BioAssay
